Records with an inconclusive call do not appear. Active and inactive are the calls of the source. Unless noted, calls follow the shape of the dose curve; as a rule, active = well fitted curve in the direction sought with a large enough effect; inconclusive = small, poorly fitted or top-dose-only effect, or another doubt; inactive = no such curve, though single readings can be large; an effect the other way counts as inactive or inconclusive.
Tests used:
[1] = target: Flap endonuclease 1 (Homo sapiens) (UniProt P39748); experiment: qHTS Validation Assay for the Inhibitors of Human Flap endonuclease 1 (FEN1) (AID 488816)
Chain of Flap endonuclease 1 (Homo sapiens) (P39748 whole entry, looked up): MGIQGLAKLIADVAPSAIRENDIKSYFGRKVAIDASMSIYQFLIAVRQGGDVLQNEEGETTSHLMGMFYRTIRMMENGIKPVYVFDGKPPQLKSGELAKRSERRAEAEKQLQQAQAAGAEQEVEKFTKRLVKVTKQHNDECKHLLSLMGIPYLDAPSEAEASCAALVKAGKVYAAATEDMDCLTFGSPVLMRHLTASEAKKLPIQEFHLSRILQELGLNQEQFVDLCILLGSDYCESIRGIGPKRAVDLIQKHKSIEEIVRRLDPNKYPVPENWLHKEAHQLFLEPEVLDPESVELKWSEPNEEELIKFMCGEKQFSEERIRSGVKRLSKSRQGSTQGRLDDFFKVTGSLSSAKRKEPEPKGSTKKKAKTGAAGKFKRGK
Procedure, shortened: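 Readings taken at 0 and 15 min after starting the reaction with 50 nM (final) substrate supplied the signal. Compounds had first sat with 10 nM FEN1 reagent for 15 min at room temperature. Values come from Hill-equation concentration-response fits.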

[2] = target: Thioredoxin reductase 1, cytoplasmic (Rattus norvegicus) (UniProt O89049); experiment: qHTS Assay for Substrates of Mammalian Selenoprotein Thioredoxin Reductase 1 (TrxR1) (AID 488772);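 also: NADPH fluorescence in the first read after selenite addition and not the 8 min delta; series mostly up to about 57 µM; a drop in NADPH fluorescence below the no-compound background marks a TrxR1 substrate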
Chain of Thioredoxin reductase 1, cytoplasmic (Rattus norvegicus) (O89049 whole entry, looked up): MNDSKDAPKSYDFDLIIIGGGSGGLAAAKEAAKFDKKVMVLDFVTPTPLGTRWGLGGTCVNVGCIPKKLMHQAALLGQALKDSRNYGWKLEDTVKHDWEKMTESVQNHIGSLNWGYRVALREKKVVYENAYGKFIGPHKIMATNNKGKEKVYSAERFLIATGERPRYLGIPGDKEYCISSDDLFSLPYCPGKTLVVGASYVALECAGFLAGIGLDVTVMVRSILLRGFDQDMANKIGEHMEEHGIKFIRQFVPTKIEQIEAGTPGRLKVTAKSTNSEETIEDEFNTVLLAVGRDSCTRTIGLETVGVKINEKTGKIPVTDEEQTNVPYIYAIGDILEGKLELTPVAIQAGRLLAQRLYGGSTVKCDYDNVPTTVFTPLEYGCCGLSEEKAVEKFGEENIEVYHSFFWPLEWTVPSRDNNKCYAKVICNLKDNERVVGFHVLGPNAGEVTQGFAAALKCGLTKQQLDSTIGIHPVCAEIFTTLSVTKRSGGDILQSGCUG
Procedure, shortened: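 Quantitative HTS in Tris-HCl buffer at pH 7.5 with EDTA and Tween-20, using rat TrxR1, 400 uM NADPH and 400 uM selenite (final). A fall in initial NADPH fluorescence relative to background marked substrate behaviour.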

[3] = Quantitative high throughput screen for delayed death inhibitors of the malarial parasite plastid, 96 hour incubation (AID 488745); also: nearly all actives have a fitted effect of over 70% in size; also: potency is read from the fitted curve at half-maximal effect
Procedure, shortened: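 Infected erythrocytes were added to compound in Albumax-supplemented RPMI 1640 at 0.1% parasitemia and 2% hematocrit (final), incubated 96 h at 37 C under 5% CO2, then luciferase reagent was added and luminescence measured.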

[4] = Quantitative high throughput screen for delayed death inhibitors of the malarial parasite plastid, 48 hour incubation (AID 488752); also: nearly all actives have a fitted effect of over 65% in size; also: potency is read from the fitted curve at half-maximal effect
From the text: NIH Molecular Libraries Probe Production Network [MLPCN]
NIH Chemical Genomics Center [NCGC]
Assay Provider: David Fidock and Eric Ekland, Columbia University
The goal of this screen is to discover new antimalarial compounds that act by inhibiting the development of the apicoplast in the malarial parasite Plasmodium falciparum. The biochemical processes that make this organelle essential for erythrocytic stage parasites are not well understood. However, antibiotics, such as azithromycin and tetracycline, which target the apicoplast translational machinery, have a potent antimalarial effect.
We have developed a cell-based assay that measures parasite growth based on the expression of an integrated copy of a firefly luciferase reporter. To detect small molecules that cause this 'delayed death' phenotype, erythrocytes infected with the luciferase-expressing parasites were incubated with compounds for either one or two generations, corresponding to 48 and 96 hours, respectively. Compounds that inhibit parasite growth in the second generation, but not the first, should be enriched in antimalarials that target the apicoplast. Growth inhibition is detected by a decrease in luciferase activity
Four microliters of culture medium (RPMI 1640 with 0.5% w/v Albumax (GIBCO), 24 mM sodium bicarbonate and 10 ug/mL gentamycin) were dispensed by a Multi-drop Combi into white solid 1536-well plates (Grenier) and 23 nL compound was added by a pin tool. Four microliters of infected erythrocytes (2% hematocrit, 0.1% parasitemia final concentration) in culture medium were dispensed and the plates incubated for 48 hours at 37 C in 5% CO2. Two microliters of luciferase detection reagent was added and luminescence was detected by a ViewLux (PerkinElmer) reader

[5] = target: M-phase phosphoprotein 8 (Homo sapiens) (UniProt Q99549); experiment: qHTS Validation Assay for Inhibitors for MPP8 Chromodomain Interactions with Methylated Histone Tails (AID 488949); also: nearly all actives have a fitted effect of over 55% in size; also: potency is read from the fitted curve at half-maximal effect
Chain of M-phase phosphoprotein 8 (Homo sapiens) (Q99549 whole entry, looked up): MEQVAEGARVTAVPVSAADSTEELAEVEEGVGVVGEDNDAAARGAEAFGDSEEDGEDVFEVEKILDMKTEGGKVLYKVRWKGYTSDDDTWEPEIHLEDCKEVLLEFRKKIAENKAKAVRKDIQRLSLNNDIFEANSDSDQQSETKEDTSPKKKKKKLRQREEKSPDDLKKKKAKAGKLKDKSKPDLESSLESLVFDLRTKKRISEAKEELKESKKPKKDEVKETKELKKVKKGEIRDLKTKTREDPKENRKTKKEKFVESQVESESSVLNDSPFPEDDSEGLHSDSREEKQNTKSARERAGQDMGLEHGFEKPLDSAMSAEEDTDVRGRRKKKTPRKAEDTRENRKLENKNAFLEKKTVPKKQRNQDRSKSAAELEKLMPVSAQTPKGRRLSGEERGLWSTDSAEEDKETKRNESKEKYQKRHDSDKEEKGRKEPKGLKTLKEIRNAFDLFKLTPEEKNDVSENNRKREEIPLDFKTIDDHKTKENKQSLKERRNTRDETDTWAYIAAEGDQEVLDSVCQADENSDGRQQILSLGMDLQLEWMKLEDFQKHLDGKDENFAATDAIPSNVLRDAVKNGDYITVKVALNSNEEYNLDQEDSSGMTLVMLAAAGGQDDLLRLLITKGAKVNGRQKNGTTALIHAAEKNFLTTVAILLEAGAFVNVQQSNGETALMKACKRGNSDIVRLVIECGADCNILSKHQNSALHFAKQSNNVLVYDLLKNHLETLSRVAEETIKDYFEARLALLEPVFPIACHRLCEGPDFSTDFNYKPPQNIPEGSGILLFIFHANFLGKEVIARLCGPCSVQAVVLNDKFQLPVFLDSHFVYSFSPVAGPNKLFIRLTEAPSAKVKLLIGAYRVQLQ
Procedure, shortened: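 Disruption of the preformed MPP8–trimethyl-H3K9 peptide complex (both 50 nM, 30 min, RT) is measured after 30 min compound exposure, using AlphaScreen proximity beads; aurintricarboxylic acid titration serves as plate control.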

[6] = target: Tumor susceptibility gene 101 protein (Homo sapiens) (UniProt Q99816); experiment: qHTS Validation Assay for Iinhibitors of HIV-1 Budding by Blocking the Interaction of PTAP/TSG101 (AID 485342; calls by dose curve)
Chain of Tumor susceptibility gene 101 protein (Homo sapiens) (Q99816 whole entry, looked up, the tested form may be a part): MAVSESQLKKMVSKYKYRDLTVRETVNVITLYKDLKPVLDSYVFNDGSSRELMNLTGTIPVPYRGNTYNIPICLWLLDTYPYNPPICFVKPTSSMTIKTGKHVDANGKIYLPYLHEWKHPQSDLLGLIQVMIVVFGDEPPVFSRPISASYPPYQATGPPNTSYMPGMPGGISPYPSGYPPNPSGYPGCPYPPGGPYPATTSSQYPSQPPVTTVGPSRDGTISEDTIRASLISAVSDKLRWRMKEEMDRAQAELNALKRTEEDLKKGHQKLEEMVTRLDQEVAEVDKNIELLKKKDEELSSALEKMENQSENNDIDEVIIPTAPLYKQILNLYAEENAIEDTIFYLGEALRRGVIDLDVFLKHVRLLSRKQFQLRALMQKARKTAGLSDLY
Procedure, shortened: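 Fluorescence anisotropy measured PTAP-Tsg101 interaction. Final concentrations were 10 uM protein domain and 50 nM labeled peptide, equilibrated 20 min at room temperature.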

[7] = target: Thioredoxin reductase 1, cytoplasmic (Rattus norvegicus) (UniProt O89049); experiment: qHTS Assay for Inhibitors of Mammalian Selenoprotein Thioredoxin Reductase 1 (TrxR1) (AID 488773); settings: Potency: inhibition; also: nearly all actives have a fitted effect of over 40% in size; also: potency is read from the fitted curve at half-maximal effect
Procedure, shortened: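 Steps: enzyme (90 nM) plus NADPH (400 uM final), 5 min at ~22 deg C; compound added, 15 min; selenite (400 uM final) added; fluorescence followed for 8 min. Concentration-response curves derived from the normalized delta values.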

[8] = target: Beta-2 adrenergic receptor (Homo sapiens) (UniProt P07550); experiment: qHTS validation assay of beta-arrestin-biased ligands of beta2-adrenergic receptor (AID 485366)
Chain of Beta-2 adrenergic receptor (Homo sapiens) (P07550 whole entry, looked up): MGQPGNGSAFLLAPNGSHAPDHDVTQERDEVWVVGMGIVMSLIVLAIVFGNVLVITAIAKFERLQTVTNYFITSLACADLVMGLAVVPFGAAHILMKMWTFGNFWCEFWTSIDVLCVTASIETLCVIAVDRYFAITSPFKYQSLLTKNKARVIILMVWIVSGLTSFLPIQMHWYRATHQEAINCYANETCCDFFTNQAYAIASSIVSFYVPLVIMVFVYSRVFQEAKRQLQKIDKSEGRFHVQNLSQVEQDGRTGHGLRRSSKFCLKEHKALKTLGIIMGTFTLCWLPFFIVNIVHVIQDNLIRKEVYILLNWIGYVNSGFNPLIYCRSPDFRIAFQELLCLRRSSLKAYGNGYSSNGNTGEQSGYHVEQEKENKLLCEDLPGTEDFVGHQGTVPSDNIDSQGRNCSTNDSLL
Procedure, shortened: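 Tango cells expressing recombinant beta2-AR and beta-arrestin with tTA-driven luciferase, in DMEM with 1% FBS. Compounds were titrated up to 46 microM for 18 hr at 37 degrees C. Luminescence was read 15 min after substrate; curves were fitted and class-assigned.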

[9] = target: ATP-dependent 6-phosphofructokinase (Trypanosoma brucei brucei) (UniProt O15648); experiment: qHTS Validation Assay to Find Inhibitors of T. brucei phosphofructokinase (AID 485368); settings: outcome: dose series up to 57.5 µM
Chain of ATP-dependent 6-phosphofructokinase (Trypanosoma brucei brucei) (O15648 whole entry, looked up): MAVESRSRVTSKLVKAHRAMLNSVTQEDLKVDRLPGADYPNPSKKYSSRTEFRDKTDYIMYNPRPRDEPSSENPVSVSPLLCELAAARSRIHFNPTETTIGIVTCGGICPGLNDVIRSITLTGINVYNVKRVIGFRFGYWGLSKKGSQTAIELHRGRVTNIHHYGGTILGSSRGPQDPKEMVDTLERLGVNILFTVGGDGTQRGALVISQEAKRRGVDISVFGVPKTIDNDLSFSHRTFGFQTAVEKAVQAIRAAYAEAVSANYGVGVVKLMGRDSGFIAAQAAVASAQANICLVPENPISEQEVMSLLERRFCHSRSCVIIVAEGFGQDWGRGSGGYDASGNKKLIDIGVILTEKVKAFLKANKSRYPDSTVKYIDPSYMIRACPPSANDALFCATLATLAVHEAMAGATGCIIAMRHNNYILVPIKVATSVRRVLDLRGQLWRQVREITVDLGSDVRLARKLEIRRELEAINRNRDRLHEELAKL
Procedure, shortened: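 Activity was read as ADP production by luminescence (ADP-Glo) after 45 min at room temperature. The enzyme was 1.25nM PFK in 0.1M TEA pH 8.0 with 0.5 mM F6P, 0.1mM ATP and 5 mM MgCl2. Compounds were titrated up to 57 uM and % activity normalized to no-enzyme and full-enzyme controls.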

[10] = qHTS Validation Assay to Find Inhibitors of Chronic Active B-Cell Receptor Signaling (AID 485345; active = well fitted curve in the direction sought with a large enough effect in the main read-out, with a control signal flat, not every such curve was filed as active)
Procedure, shortened: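 Read-out: ratio of filter-corrected green (IkappaBalpha fusion) to red (native) luciferase signal in doxycycline-induced TMD8 cells after 4 h at 37C. Titration spanned 46 uM–3 nM; Data were normalised to basal cells and 10 uM MG-132 wells.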

Measured: Potency

NC(N)=NCCC[C@H](N)C(=O)O
inactive: [1]

NC(N)=NC(=O)c1nc(Cl)c(N)nc1N
inactive: [2] | [1]

CCCCCCCCC(=O)NCc1ccc(O)c(OC)c1
inactive: [3] | [4] | [5]

CC[C@H]1CN2CCc3cc(OC)c(OC)cc3[C@@H]2C[C@@H]1C[C@H]1NCCc2cc(OC)c(OC)cc21
inactive: [1]

COC(=O)C1=C(C)NC(C)=C(C(=O)OC)C1c1ccccc1[N+](=O)[O-]
active: [5] 39.8 µM

CCOC(=O)Nc1ccc(NCc2ccc(F)cc2)nc1N
inactive: [6] | [1]
active: [7] 10.6 µM

c1ccc2nc(N3CCNCC3)ccc2c1
inactive: [3] | [4] | [5]

Cc1cc(C(C)(C)C)cc(C)c1CC1=NCCN1
inactive: [5]

Brc1c(NC2=NCCN2)ccc2nccnc12
inactive: [1]
active: [7] 16.8 µM

CC(N)C(=O)OC(C)(C)Cc1ccc(Cl)cc1 (stereo not drawn)
inactive: [3] | [4] | [5]

O=C(O)c1nn(Cc2ccc(Cl)cc2Cl)c2ccccc12
inactive: [6] | [8] | [9] | [3] | [4] | [2] | [7] | [1] | [5]

NC(=O)CN1CCCC1=O
inactive: [6] | [10] | [8] | [3] | [4] | [2] | [7] | [1] | [5]

COc1ccc(C(=O)N2CCCC2=O)cc1
inactive: [6] | [10] | [8] | [9] | [3] | [4] | [2] | [7] | [5]

CNC(=O)Oc1ccc2c(c1)[C@]1(C)CCN(C)[C@@H]1N2C
inactive: [9] | [5]

C[N+](C)(C)CCCCCCCCCC[N+](C)(C)C
inactive: [1]

CN1C[C@H](C(=O)N[C@]2(C)O[C@@]3(O)[C@@H]4CCCN4C(=O)[C@H](Cc4ccccc4)N3C2=O)C[C@@H]2c3cccc4[nH]cc(c34)C[C@H]21
inactive: [5]

O=C1NCN(c2ccccc2)C12CCN(CCCC(c1ccc(F)cc1)c1ccc(F)cc1)CC2
active: [3] 3.7 µM | [4] 9.28 µM

COC(=O)C1=CCCN(C)C1
inactive: [6] | [10] | [8] | [9] | [3] | [4] | [2] | [7] | [1] | [5]

Source: PubChem BioAssay (NCATS)
